Results as given in PubChem BioAssay AID890 (National Center for Advancing Translational Sciences (NCATS), 2007).
The source made the active and inactive calls. Where a call stands in place of a potency, no number is given. Calls come from the whole dose curve; as a rule, active = well fitted activation curve with a large enough effect; inactive = flat fitted curve, though single readings scatter.

Assay: Confirmation Concentration-Response Assay for Epigenetic Modulators
Conditions: murine C127i cells, silenced GFP reporter derepression, imaging; series mostly up to 46 µM
Excerpt: NIH Molecular Libraries Screening Centers Network [MLSCN] NIH Chemical Genomics Center [NCGC] MLSCN Grant: 1 X01 MH079860-01 Assay Provider: Elisabeth D. Martinez, University of Texas SW Medical Center NCGC Assay Overview: The Locus Derepression assay detects the derepression of a GFP reporter that is stably integrated in a region of the genome of murine c127i mammary cells that is presumably silenced. GFP transcription in this construct is controlled by a CMV promoter, which normally is strong and constitutively active. However, this line was selected for lack of constitutive expression of the GFP protein. GFP production can be induced by incubating the cells with histone deacetylase or DNA methyltransferase inhibitors. Compounds that cause derepression of the locus to express GFP are identified by enumerating GFP positive cells using a laser-scanning microplate cytometer.
NCGC Assay Protocol Summary: Two hundred and fifty cells in 5 uL per well were dispensed into black, clear-bottom 1536-well plates. Twenty-three nL compound was transferred to the assay plate and cells were incubated 30 hours at 37 C. Medium was removed, cells were washed two times with PBS, and GFP-positive cells were enumerated as fluorescent objects between the sizes of 20 to 120 um width and depth using a laser-scanning microplate imager (Acumen Explorer Ex3, TTP Labtech) Keywords: NIH Roadmap, MLSCN, MLI, MLSMR, qHTS, NCGC, qHTS, HDAC, DNMT, HAT, DNA methyltransferases, histone acetyl transferases, histone deacetylases
In the case of `CCOCc1ccc(O)c2ncccc12`, the Potency is reported as 4.97 µM (active). In the case of `CC(C)C(=O)NC(c1ccc(C(C)C)cc1)c1cc(Cl)c2cccnc2c1O` (stereo not given), the Potency is reported as “inactive”. In the case of `COc1ccc(NC(c2ccccn2)c2ccc3cccnc3c2O)cc1` (stereo not given), the Potency is reported as “inactive”. With `O=Nc1ccc(O)c2ncccc12` the Potency was 2.78 µM (active). In the case of `COCc1cc(CN2CCN(C)CC2)c(O)c2ncccc12`, the Potency is reported as 37.6 µM (active). In the case of `c1ccc(Nc2nc(Nc3ccccc3)nc(-n3cccn3)n2)cc1`, the Potency is reported as “inactive”. For `CC(C)C(=O)NC(c1cccs1)c1cc(Cl)c2cccnc2c1O` (stereo not given), the Potency was “inactive”. With `S=C1SCN(C2CCCC2)CN1Cc1ccco1` the Potency was “inactive”. In the case of `COc1ccc(C)cc1NC(c1ccccn1)c1ccc2cccnc2c1O` (stereo not given), the Potency is reported as “inactive”. In the case of `O=C1OCCC1Sc1cccc2cccnc12` (stereo not given), the Potency is reported as 7.44 µM (active). With `Cc1cc(C)n(-c2nc(NC(C)(C)C)nc(NC(C)(C)C)n2)n1` the Potency was “inactive”. For `CC(/C=C/C(=O)NO)=C\[C@@H](C)C(=O)c1ccc(N(C)C)cc1`, the Potency was 1.12 µM (active). In the case of `CCN1CSC(=S)N(CC)C1`, the Potency is reported as 7 µM (active). With `CN1C(=S)SC(c2ccccc2)N(C)C1c1ccccc1` (stereo not given) the Potency was “inactive”. In the case of `O=C(CC(c1ccco1)S(=O)(=O)c1ccccc1)c1ccc(F)cc1` (stereo not given), the Potency is reported as “inactive”. In the case of `CC(C)C(=O)NC(/C=C/c1ccccc1)c1cc([N+](=O)[O-])c2cccnc2c1O` (stereo not given), the Potency is reported as “inactive”. With `CCN(CC)c1ccc2cc(-c3nc4ccccc4[nH]3)c(=O)oc2c1` the Potency was 0.56 µM (active). For `CN1CCN(Cc2cc(Cl)c3cccnc3c2O)CC1`, the Potency was 6.08 µM (active). With `Oc1c(C(Nc2ccccn2)c2ccco2)cc(Cl)c2cccnc12` (stereo not given) the Potency was “inactive”. For `O=C(Cc1ccccc1)NC(c1ccco1)c1ccc2cccnc2c1O` (stereo not given), the Potency was 16.2 µM (active). For `Oc1c(C(Nc2ccccc2C(F)(F)F)c2ccccn2)ccc2cccnc12` (stereo not given), the Potency was “inactive”. In the case of `Cc1cc(C)n(-c2nc(N(C)C)nc(N(C)C)n2)n1`, the Potency is reported as “inactive”. In the case of `Cc1cc(NC(c2ccccn2)c2ccc3cccnc3c2O)no1` (stereo not given), the Potency is reported as 8 µM (active). For `Cc1ccc(N=Nc2ccc(O)c3ncccc23)cc1C`, the Potency was “inactive”. In the case of `CC(C)C(=O)NC(c1ccco1)c1cc([N+](=O)[O-])c2cccnc2c1O` (stereo not given), the Potency is reported as “inactive”. In the case of `O=C(CSc1cccc2cccnc12)N1CCCC1`, the Potency is reported as 8.94 µM (active). For `CCCCC1CC1C(=O)Nc1ccc(OC)c(OC)c1` (stereo not given), the Potency was 14.3 µM (active). In the case of `c1cnn(-c2nc(N3CCOCC3)nc(N3CCOCC3)n2)c1`, the Potency is reported as “inactive”. With `CN(C)C(=O)CSc1cccc2cccnc12` the Potency was 6.96 µM (active). In the case of `Cc1cc(C)n(-c2nc(NC(C)C)nc(NC(C)C)n2)n1`, the Potency is reported as “inactive”. In the case of `COc1ccc(C(=O)NC(c2ccco2)c2cc(Cl)c3cccnc3c2O)cc1` (stereo not given), the Potency is reported as “inactive”. In the case of `CCNc1nc(NCC)nc(-n2cc(C(=O)c3cc(Cl)ccc3O)cn2)n1`, the Potency is reported as “inactive”. For `O=C(CSc1cccc2cccnc12)NCc1ccccc1`, the Potency was “inactive”. For `Oc1c(C(Nc2ccccn2)c2ccccn2)ccc2cccnc12` (stereo not given), the Potency was 36.2 µM (active). In the case of `COc1ccc(C(NC(=O)C(C)C)c2ccc3cccnc3c2O)cc1` (stereo not given), the Potency is reported as 7.83 µM (active). With `Cc1ccc2ccc(C(Nc3cccc(Cl)c3)c3ccccn3)c(O)c2n1` (stereo not given) the Potency was “inactive”. For `CC(C)C(=O)NC(c1ccc(N(C)C)cc1)c1ccc2cccnc2c1O` (stereo not given), the Potency was 8.14 µM (active). In the case of `O=C(Oc1cccc2cccnc12)c1ccc(Br)o1`, the Potency is reported as 14.6 µM (active). With `Cc1cc(C)n(-c2nc(NC(C)C)nc(NC(C)(C)C)n2)n1` the Potency was “inactive”. In the case of `COC(=O)c1cccc(NC(c2ccccn2)c2ccc3cccnc3c2O)c1` (stereo not given), the Potency is reported as “inactive”.
